Assay results as given in PubChem BioAssay (NCI).
This is part of a sample that, as a whole, favours compounds with a hit. Of some 79,000 tested, about 15% had one in any assay. Calls of active or inactive are those of the source. Cut-off read from the data, not from the text of the source: active = growth inhibition above about 70%; inactive = the rest.

Tests used:
[1] = NCI Yeast Anticancer Drug Screen. Data for the rad50 strain (AID 155);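 note: 0% = growth of vehicle-only cultures of the same strain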; settings: S. cerevisiae rad50 strain growth inhibition; at 50.0 µM; stronger effect = higher value
In short: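 Vehicle-treated cultures provide the reference for the growth inhibition reported for compound-exposed, repair-deficient yeast.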

[2] = NCI Yeast Anticancer Drug Screen. Data for the mec2-1 strain (AID 157); settings: S. cerevisiae mec2-1 strain, at 50.0 µM, stronger effect = higher value
In short: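 Readout is yeast growth inhibition, normalised to vehicle-treated controls, in the mec2-1 strain exposed to compound.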

[3] = NCI Yeast Anticancer Drug Screen. Data for the sgs1 mgt1 strain (AID 161);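 note: 0% = growth of cultures given vehicle only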; settings: S. cerevisiae sgs1 mgt1 strain, at 50.0 µM, stronger effect = higher value
In short: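 Percent growth inhibition was derived by comparing compound-exposed mutant yeast with vehicle-exposed cultures. The strain carries alterations in DNA damage repair.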

[4] = NCI Yeast Anticancer Drug Screen. Data for the cln2 rad14 strain (AID 165);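 note: 0% = growth equal to vehicle treated cultures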; settings: S. cerevisiae cln2 rad14 strain, at 50.0 µM, stronger effect = higher value
In short: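 Relative to vehicle controls, growth inhibition of compound-treated cln2 rad14 yeast was recorded.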

[5] = NCI Yeast Anticancer Drug Screen. Data for the bub3 strain (AID 167); settings: S. cerevisiae bub3 mutant strain, at 50.0 µM, stronger effect = higher value
In short: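 Mutant yeast screening strain plus compound; vehicle-treated cultures serve as the 0% inhibition reference.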

[6] = NCI Yeast Anticancer Drug Screen. Data for the mlh1 rad18 strain (AID 175); settings: S. cerevisiae mlh1 rad18 strain growth inhibition; at 50.0 µM; stronger effect = higher value
In short: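 Test agents were incubated with a yeast strain of defined genotype (DNA damage repair defect). Inhibition of growth was derived by comparison with vehicle-exposed cultures.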

Measured: growth inhibition

O=c1[nH]c2cc3ccccc3cc2c2ccccc12
inactive: [1] 21.9% | [2] 9.6% | [3] 0.8% | [4] -15.7% | [5] -1.7% | [6] 14.2%

O=C(/C=C/c1cccc2ccccc12)c1ccccc1Cl
inactive: [1] 52.9% | [2] -9.25% | [3] 7.65% | [4] 16.9% | [5] -6.65% | [6] 35.2%

O=C1NC(=S)S/C1=C/C=C/c1ccccc1[N+](=O)[O-]
inactive: [1] 2.95% | [2] 0.85% | [3] -3.9% | [4] -16.6% | [5] 42.5% | [6] -16.6%

Cc1ccc(N=C2c3cc([N+](=O)[O-])ccc3-c3ccc([N+](=O)[O-])cc32)cc1
inactive: [1] 15.1% | [2] -10.1% | [3] 0.35% | [4] -18.1% | [5] -4% | [6] -2.25%

CC1C2c3ccccc3C(c3ccccc32)C1CN1C(CCO)COC1c1ccccc1 (configuration not stated)
inactive: [1] 4.05% | [2] 8.9% | [3] -3.25% | [4] -1.75% | [5] 1.4% | [6] 7.6%

CCn1c(S)c(N=NC(=S)c2ccc3ccccc3n2)c2ccccc21
inactive: [1] 46% | [2] 18.9% | [3] 27.8% | [4] 23.4% | [5] 17.4% | [6] 11.5%

CCn1c2ccccc2c2nnc(NCCCO)nc21
inactive: [1] -14.7% | [2] -31.3% | [3] -16.5% | [4] -1.25% | [5] -51.7% | [6] 7.55%

Cc1cc(C)c(S(N)(=O)=O)c(C)c1
inactive: [1] -1.2% | [2] -16.6% | [3] -28.2% | [4] -5.4% | [5] -15.1% | [6] -0.8%

CCOC1CN(C(=O)ON)N1C(=O)ON (configuration not stated)
inactive: [1] 4.8% | [2] -12.6% | [3] -10.4% | [4] -33.2% | [5] -22.4% | [6] 4.85%

OC1CNC(=S)NC1
inactive: [1] -8.85% | [2] -10.2% | [3] -12.6% | [4] -22.2% | [5] -5.2% | [6] 12.9%

CCOC(=O)COc1ccc(Cl)cc1CCl
inactive: [1] 3.2% | [2] 6.4% | [3] -10.4% | [4] -10.9% | [5] 21.9% | [6] 1.65%

C=CCCCCCCCCC(N)=O
inactive: [1] -12.6% | [2] -8.4% | [3] 4.15% | [4] -1.8% | [5] 13.2% | [6] -14.6%

CC1ON2CCCC2[C@H]1C(=O)N1C2CC3CCC2(CS1(=O)=O)C3(C)C (some centres not stated)
inactive: [1] -4.35% | [2] 2.9% | [3] -28.6% | [4] -0.35% | [5] 19.4% | [6] -36.7%

COc1c2c(c(Cc3c4c(c(OC)c5c3OCO5)OC(C)C4)c3c1OCO3)CC(C)O2 (configuration not stated)
inactive: [1] 24.1% | [2] 2.35% | [3] 5.65% | [4] 6.05% | [5] -10.1% | [6] -7.3%

O=c1c(O)c(-c2ccccc2)oc2cc(O)cc(O)c12
inactive: [1] 24.5% | [2] 4.4% | [3] 40.9% | [4] 25.8% | [5] 27.4% | [6] 28.7%

C=CCOC(=O)OCCO
inactive: [1] 5.95% | [2] -0.55% | [3] -2.8% | [4] -34.5% | [5] -5.5% | [6] -15.9%

CC1=NN2C(=O)C(c3ccccc3)SC2=NC(C)(C)C1 (configuration not stated)
inactive: [1] 13.1% | [2] -18.9% | [3] 4.05% | [4] 26.6% | [5] -9.15% | [6] -7.25%

C=C(C)C(=O)OC1C(C(C)CCCO)=C(CO)CC2OC(=O)C(=C)C21 (configuration not stated)
inactive: [1] -15.9% | [2] -29.1% | [3] -14.5% | [4] -7.7% | [5] -10.3% | [6] -29.1%

CCCCCCCCCCCCCCCC/C=C\CCCCCCCCCCCCCCCCC
inactive: [1] -7.8% | [2] -18.1% | [3] -0.85% | [4] 17.3% | [5] 2.25% | [6] -13.1%

CC(=O)N1CC(=O)N2C(=O)/C(=C/c3ccc(Cl)cc3)N=C12
inactive: [1] 2.3% | [2] 1.35% | [3] 11.9% | [4] 3.35% | [5] 9.45% | [6] -42.4%

CN(C)C(=O)NCc1cccnc1
inactive: [1] -21.8% | [2] 10.9% | [3] 0.35% | [4] -78.2% | [5] -3.45% | [6] -10.7%

COC(=O)CCOc1ccc(C)cc1
inactive: [1] 28.2% | [2] 12.9% | [3] 6.6% | [4] 10.3% | [5] -5.85% | [6] -21.9%

CCS(=O)(=O)c1ccc(NC(=O)OC2CCCCCC2)cc1
inactive: [1] -2.65% | [2] -2.25% | [3] 25.8% | [4] -1.25% | [5] 12.3% | [6] 7.8%

COC(=O)/C=C(/C=C1/C(C#N)=C(N)N(c2ccc(Cl)cc2)C1(C)/C(=C/C(=O)OC)C(=O)OC)C(=O)OC (configuration not stated)
inactive: [1] -3.15% | [2] -11.4% | [3] 2.5% | [4] 6.95% | [5] 21.8% | [6] 10.7%

COC(=O)C1CC(=C(C)C)CCC1=O (configuration not stated)
inactive: [1] 11.1% | [2] 2.15% | [3] 0.4% | [4] 11.2% | [5] 8.7% | [6] -1.7%

CCCCCCCCCCCC(=O)OCC1OC(n2cc(F)c(=O)[nH]c2=O)C(NC(=O)OCc2ccccc2)C(O)C1O (configuration not stated)
inactive: [1] 62.8% | [2] 5.85% | [3] 31.2% | [4] 18.8% | [5] 18.1% | [6] 24.8%

CSc1ncc2c(C#N)c3sc4ccccc4n3c(=O)c2n1
inactive: [1] 14.8% | [2] -8.05% | [3] 32.4% | [4] 12.4% | [5] 26.5% | [6] -21.1%

CC(=O)NNc1nc(C)c(C(/C=C/c2ccc([N+](=O)[O-])cc2)=N/NC(N)=S)s1
inactive: [1] -8.6% | [2] -2.25% | [3] -10% | [4] -12.4% | [5] -7.2% | [6] 6.7%

O=C(O)Cc1cccc2c(=O)cc(Cc3ccccc3)oc12
inactive: [1] -13.8% | [2] -16.6% | [3] -11.5% | [4] 6.6% | [5] 20.1% | [6] -15%

O=C(OCC1OC(OCc2ccccc2)C(OC(=O)c2ccccc2)C1OC(=O)c1ccccc1)c1ccccc1 (configuration not stated)
inactive: [1] -10.2% | [2] -6.1% | [3] -2.4% | [4] -3% | [5] -13.5% | [6] -24.1%

CCOC(=O)C1CCC/C1=N/Nc1ccc([N+](=O)[O-])cc1[N+](=O)[O-] (configuration not stated)
inactive: [1] -1% | [2] 10.6% | [3] 3.25% | [4] -21.9% | [5] -5.3% | [6] -4.75%

CS(=O)(=O)OCC1OC(n2ccc(NC(=O)c3ccccc3)nc2=O)CC1OS(C)(=O)=O (configuration not stated)
inactive: [1] 0.5% | [2] -16.9% | [3] -5.8% | [4] -11.7% | [5] -14.8% | [6] -4%

O=c1c(Cc2ccccc2)coc2ccccc12
inactive: [1] 30.6% | [2] 14.6% | [3] 21.4% | [4] -14.2% | [5] 27.5% | [6] -1.5%

C[C@]1(CO)[C@H]2CC[C@@]34C=C[C@@](CO)(CC[C@H]3[C@]2(C)CC[C@H]1O)C4
inactive: [1] 5.45% | [2] 1.05% | [3] 39.6% | [4] 6.4% | [5] 11.7% | [6] -48.4%

CCC(=O)CC(=O)C(=O)OC
inactive: [1] 6.25% | [2] 14.6% | [3] -8.45% | [4] -15.7% | [5] 3.5% | [6] 17%

N#CCC(=O)NCCc1ccccn1
inactive: [1] -6.75% | [2] -3.7% | [3] -13.8% | [4] -44.6% | [5] 10.2% | [6] -9.05%

NC(CSSCC(N)=NCC12CC3CC(CC(C3)C1)C2)=NCC12CC3CC(CC(C3)C1)C2
active: [1] 99.4% | [2] 99.5% | [3] 99.5% | [4] 97.4% | [5] 98.8% | [6] 99.2%

CCOC(=O)CC1CN(C(=O)c2ccccc2)CCC12OCCO2 (configuration not stated)
inactive: [1] -3.4% | [2] -4.3% | [3] -4% | [4] -5.05% | [5] -2.35% | [6] -5.3%

COc1ccc(C2c3cc4c(cc3OC(Nc3ccccc3)C2C)OCO4)cc1 (configuration not stated)
inactive: [1] 9% | [2] 9.95% | [3] 30% | [4] 43.8% | [5] 27.1% | [6] 33.6%

CC(C#N)NCc1ccc(C(C)NC(C)C#N)cc1 (configuration not stated)
inactive: [1] 4.5% | [2] 2.15% | [3] -43.8% | [4] -26.1% | [5] -10.8% | [6] -15.7%

CCCCC(CC)C(C(C)=O)N(C)C (configuration not stated)
inactive: [1] 33.1% | [2] -9.45% | [3] 13.1% | [4] 8.65% | [5] 4.45% | [6] 4.75%

N#CC1CCCC(CBr)C1 (configuration not stated)
inactive: [1] -24.9% | [2] -43% | [3] -20.5% | [4] -23.7% | [5] -9.05% | [6] -26.7%
